Inconclusive results are not listed. Calls of active or inactive are those of the source. Unless noted, the call rests on the fitted dose curve; in most records, active means well fitted curve in the direction sought with a large enough effect in the repeat runs; inconclusive means weak or mixed curves; inactive means no such curve, though single readings can be large; an effect the other way counts as inactive or inconclusive.
How the values were obtained:
[1] = qHTS assay to identify aromatase inhibitors - cell viability counter screen (AID 743084);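 further: cells stimulated with testosterone during compound exposure; nearly all actives have a fitted effect of over 55% in size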
[2] = target: Aryl hydrocarbon receptor (Homo sapiens) (UniProt P35869); assay: qHTS assay to identify small molecule that activate the aryl hydrocarbon receptor (AhR) signaling pathway (AID 743085);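 further: HG2L7.5c1 human HepG2 liver cells with stably integrated DRE-driven firefly reporter; series mostly up to about 70 µM; nearly all actives have a fitted effect of over 15% in size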
Procedure, shortened: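 Measured in HG2L7.5c1 cells: CellTiter-Fluor signal (30 min incubation, 37C) for viability, then luciferase luminescence (30 min, room temperature). Compound contact time was 24 h at 37C, following a 5 h pre-incubation.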

[3] = qHTS assay to identify small molecule that activate the aryl hydrocarbon receptor (AhR) signaling pathway - cell viability counter screen (AID 743086);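 further: HepG2 liver cells carrying the AhR DRE luciferase reporter; series mostly up to about 70 µM; nearly all actives have a fitted effect of over 45% in size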
Procedure, shortened: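 HepG2-AhR-luc (HG2L7.5c1) cells, 4000/well, treated 24 h at 37 C with compound; viability measured as CellTiter-Fluor fluorescence after 30 min in the same wells as the luciferase read.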

[4] = target: Peroxisome proliferator-activated receptor gamma (Homo sapiens) (UniProt P37231); assay: qHTS assay to identify small molecule agonists of the peroxisome proliferator-activated receptor gamma (PPARg) signaling pathway (AID 743094; active means well fitted activation curve with a large enough effect in the signal ratio in the repeat runs, not every such curve was filed as active; the % refers to the signal ratio)
Procedure, shortened: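 Agonist activity was taken from a beta-lactamase reporter (FRET substrate, 1 h at room temperature) in HEK293H cells carrying a PPARg UAS-bla construct. Compounds in DMSO were incubated 17 h at 37C after a 5 h cell pre-incubation.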

[5] = qHTS assay to identify small molecule antagonists of the peroxisome proliferator-activated receptor gamma (PPARg) signaling pathway - cell viability counter screen (AID 743194); further: nearly all actives have a fitted effect of over 55% in size
Procedure, shortened: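 Cytotoxicity counter screen in PPARg-bla HEK293H cells, same wells as reporter assay. Compounds plus 50 nM rosiglitazone (final) for 17 h at 37 C, then viability read by CellTiter-Glo luminescence.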

[6] = qHTS assay for small molecule agonists of the antioxidant response element (ARE) signaling pathway (AID 743202; active means well fitted activation curve with a large enough effect in the signal ratio in the repeat runs, not every such curve was filed as active; the % refers to the signal ratio)
Procedure, shortened: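 HepG2 ARE-bla reporter line, 2,000 cells/well; 5 h preincubation 37 C/5% CO2; compound (DMSO) 16 h 37 C; B/G FRET substrate 2 h RT; fluorescence intensity.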

[7] = qHTS assay for small molecule agonists of the antioxidant response element (ARE) signaling pathway - cell viability counter screen (AID 743203; calls by dose curve; further: nearly all actives have a fitted effect of over 55% in size)
Procedure, shortened: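 Viability counter screen: CellTiter-Glo luminescence, read after 30 min at room temperature, in ARE-bla HepG2 wells. Compound exposure lasted 16 h at 37C/5% CO2, following a 5 h pre-incubation of the cells after plating.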

[8] = qHTS assay to identify small molecule agonists of the peroxisome proliferator-activated receptor delta (PPARd) signaling pathway - cell viability counter screen (AID 743211); further: nearly all actives have a fitted effect of over 55% in size
Procedure, shortened: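 Following 5 h plating at 37 C and 5% CO2, PPARd UAS-bla HEK293H cells took up test compounds for 17 h. Viability was quantified by luminescence 30 min after CellTiter-Glo addition at room temperature.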

[9] = target: Peroxisome proliferator-activated receptor delta (Homo sapiens) (UniProt Q03181); assay: qHTS assay to identify small molecule agonists of the peroxisome proliferator-activated receptor delta (PPARd) signaling pathway (AID 743212; calls by dose curve)
Procedure, shortened: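 Read-out: beta-lactamase FRET fluorescence after 2 h room-temperature incubation with LiveBLAzer B/G substrate. Cells were HEK293H carrying a UAS-bla reporter for PPARd, treated at 37 C with DMSO-dissolved compounds.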

[10] = target: Peroxisome proliferator-activated receptor delta (Homo sapiens) (UniProt Q03181); assay: qHTS assay to identify small molecule antagonists of the peroxisome proliferator-activated receptor delta (PPARd) signaling pathway (AID 743215; active means well fitted inhibition curve with a large enough effect in the signal ratio in the repeat runs, not every such curve was filed as active; the % refers to the signal ratio;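 further: cells stimulated with agonist L165041 at 300 nM final during compound exposure; series mostly up to about 62 µM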)
Procedure, shortened: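 Agonist L165041 (300 nM final) added with compound to PPARd-bla HEK293H UAS-bla reporter cells; 17 h incubation at 37 C. Read-out: LiveBLAzer FRET substrate, 2 h at room temperature, fluorescence intensity.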

[11] = qHTS assay to identify small molecule agonists of the farnesoid-X-receptor (FXR) signaling pathway - cell viability counter screen (AID 743218); further: nearly all actives have a fitted effect of over 45% in size
Procedure, shortened: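 Viability counter screen in the same wells: CellTiter-Glo luminescence, 30 min room-temperature incubation, measured after the beta-lactamase read. Cells were GeneBLAzer FXR-UAS-bla HEK 293T, compound-treated 16 h at 37C.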

[12] = qHTS assay to identify small molecule antagonists of the farnesoid-X-receptor (FXR) signaling pathway - cell viability counter screen (AID 743221; active means well fitted cell-killing curve with a large enough effect in the repeat runs, not every such curve was filed as active; further: nearly all actives have a fitted effect of over 50% in size)
Procedure, shortened: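 Compound effects on cell number were measured as CellTiter-Glo luminescence in HEK 293T cells expressing FXR-UAS-bla, after 16 h at 37 C with 50 uM CDCA (final).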

[13] = target: Vitamin D3 receptor (Homo sapiens) (UniProt P11473); assay: qHTS assay to identify small molecule agonists of the vitamin D receptor (VDR) signaling pathway (AID 743222; calls by dose curve)
Procedure, shortened: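 Agonist mode, beta-lactamase reporter: fluorescence from LiveBLAzer B/G FRET substrate (2 h, room temperature) read after 16 h compound treatment at 37 C of VDR-bla cells, which were pre-incubated 4 h after seeding.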

[14] = target: Vitamin D3 receptor (Homo sapiens) (UniProt P11473); assay: qHTS assay to identify small molecule antagonists of the vitamin D receptor (VDR) signaling pathway (AID 743223; active means well fitted inhibition curve with a large enough effect in the signal ratio in the repeat runs, not every such curve was filed as active; the % refers to the signal ratio)
Procedure, shortened: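 Beta-lactamase activity in VDR-bla cells is measured by FRET substrate fluorescence (2 h, room temperature) after cells spend 16 h at 37C with test compound and 3 nM final 1alpha,25-dihydroxyvitamin D3.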

[15] = qHTS assay for small molecule activators of the heat shock response signaling pathway - cell viability counter screen (AID 743209); further: nearly all actives have a fitted effect of over 50% in size
Procedure, shortened: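 Cytotoxicity counter screen run in the same wells as the heat-shock bla reporter assay: HeLa HSE-bla cells, 5 h compound exposure at 37 C, viability read by CellTiter-Glo luminescence.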

[16] = qHTS assay for small molecule activators of the heat shock response signaling pathway (AID 743210; active means well fitted activation curve with a large enough effect in the signal ratio in the repeat runs, with a control signal flat, not every such curve was filed as active; the % refers to the signal ratio;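 further: HeLa cells with beta-lactamase reporter driven by heat shock elements; series mostly up to about 63 µM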)
Procedure, shortened: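 Beta-lactamase reporter read-out: FRET substrate fluorescence after 2.5 h at RT, following 5 h compound treatment at 37 C of HeLa cells carrying HSE-driven bla reporter; quantitative HTS format.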

[17] = target: Peroxisome proliferator-activated receptor gamma (Homo sapiens) (UniProt P37231); assay: qHTS assay to identify small molecule antagonists of the peroxisome proliferator-activated receptor gamma (PPARg) signaling pathway (AID 743191; calls by dose curve; further: series mostly up to about 63 µM; nearly all actives have a fitted effect of over 30% in size)
Procedure, shortened: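 GeneBLAzer PPARg UAS-bla HEK293H cells, 5 h post-plating, exposed to compounds 17 h at 37C. LiveBLAzer B/G FRET substrate added for 1 h at room temperature; beta-lactamase reporter read by fluorescence intensity.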

[18] = qHTS assay to identify small molecule antagonists of the peroxisome proliferator-activated receptor delta (PPARd) signaling pathway - cell viability counter screen (AID 743213); further: nearly all actives have a fitted effect of over 50% in size
Procedure, shortened: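 CellTiter-Glo was added to PPARd-bla HEK293H wells following 17 h compound treatment in the presence of 300 nM L165041. Luminescence was recorded after 30 min at room temperature.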

[19] = target: Bile acid receptor (Homo sapiens) (UniProt Q96RI1); assay: qHTS assay to identify small molecule antagonists of the farnesoid-X-receptor (FXR) signaling pathway (AID 743217; active means well fitted inhibition curve with a large enough effect in the signal ratio in the repeat runs, not every such curve was filed as active; the % refers to the signal ratio)
Procedure, shortened: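 Antagonist mode: chenodeoxycholic acid at 50 uM final stimulates a UAS-driven beta-lactamase reporter in HEK 293T FXR-bla cells during 16 h, 37C compound exposure. Read-out is FRET substrate fluorescence after 2 h at room temperature.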

[20] = target: Bile acid receptor (Homo sapiens) (UniProt Q96RI1); assay: qHTS assay to identify small molecule agonists of the farnesoid-X-receptor (FXR) signaling pathway (AID 743220; active means well fitted activation curve with a large enough effect in the signal ratio in the repeat runs, not every such curve was filed as active; the % refers to the signal ratio)
Procedure, shortened: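 FXR-UAS-bla HEK 293T cells carrying a UAS-driven beta-lactamase reporter were plated for 5 h at 37C/5% CO2, then exposed to DMSO-dissolved Tox21 10K compounds for 16 h at 37C. A LiveBLAzer B/G FRET substrate was loaded for 2 h at room temperature before fluorescence reading.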

Measured: Potency

Chain of Aryl hydrocarbon receptor (Homo sapiens) (P35869 whole entry, looked up): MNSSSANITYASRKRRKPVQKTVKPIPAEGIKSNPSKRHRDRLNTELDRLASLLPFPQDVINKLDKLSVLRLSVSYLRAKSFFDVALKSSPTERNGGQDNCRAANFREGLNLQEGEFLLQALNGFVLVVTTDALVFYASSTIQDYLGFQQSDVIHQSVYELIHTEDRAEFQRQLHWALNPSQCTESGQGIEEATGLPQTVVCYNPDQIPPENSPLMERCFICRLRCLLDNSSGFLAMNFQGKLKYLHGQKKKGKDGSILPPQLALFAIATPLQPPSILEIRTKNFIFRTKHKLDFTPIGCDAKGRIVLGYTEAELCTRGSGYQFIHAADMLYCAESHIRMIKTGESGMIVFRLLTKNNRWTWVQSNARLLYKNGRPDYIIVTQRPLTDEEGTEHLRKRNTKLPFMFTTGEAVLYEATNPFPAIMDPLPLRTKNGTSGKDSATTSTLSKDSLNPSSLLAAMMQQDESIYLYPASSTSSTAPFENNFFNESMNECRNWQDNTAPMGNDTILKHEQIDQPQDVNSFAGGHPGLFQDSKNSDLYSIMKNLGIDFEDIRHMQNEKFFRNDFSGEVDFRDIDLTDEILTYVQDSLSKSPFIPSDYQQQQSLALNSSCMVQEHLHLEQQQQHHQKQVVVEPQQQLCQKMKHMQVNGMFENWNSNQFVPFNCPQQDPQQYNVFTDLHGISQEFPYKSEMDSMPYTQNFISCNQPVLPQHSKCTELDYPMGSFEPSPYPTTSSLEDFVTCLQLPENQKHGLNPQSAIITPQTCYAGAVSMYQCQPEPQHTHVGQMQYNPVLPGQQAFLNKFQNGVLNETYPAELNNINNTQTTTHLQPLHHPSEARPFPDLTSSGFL
Chain of Vitamin D3 receptor (Homo sapiens) (P11473 whole entry, looked up): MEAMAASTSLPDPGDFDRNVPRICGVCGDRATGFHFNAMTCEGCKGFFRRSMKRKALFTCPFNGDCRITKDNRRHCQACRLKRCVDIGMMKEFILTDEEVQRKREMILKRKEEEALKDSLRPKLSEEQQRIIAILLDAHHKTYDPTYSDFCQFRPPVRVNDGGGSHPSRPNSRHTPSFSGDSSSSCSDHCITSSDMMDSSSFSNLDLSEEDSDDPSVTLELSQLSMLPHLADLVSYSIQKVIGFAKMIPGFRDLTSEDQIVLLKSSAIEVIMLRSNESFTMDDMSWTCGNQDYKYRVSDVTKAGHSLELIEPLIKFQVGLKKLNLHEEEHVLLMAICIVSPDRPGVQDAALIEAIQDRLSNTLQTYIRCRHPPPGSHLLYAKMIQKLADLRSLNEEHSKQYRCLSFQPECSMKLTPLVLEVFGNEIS
Chain of Bile acid receptor (Homo sapiens) (Q96RI1 whole entry, looked up): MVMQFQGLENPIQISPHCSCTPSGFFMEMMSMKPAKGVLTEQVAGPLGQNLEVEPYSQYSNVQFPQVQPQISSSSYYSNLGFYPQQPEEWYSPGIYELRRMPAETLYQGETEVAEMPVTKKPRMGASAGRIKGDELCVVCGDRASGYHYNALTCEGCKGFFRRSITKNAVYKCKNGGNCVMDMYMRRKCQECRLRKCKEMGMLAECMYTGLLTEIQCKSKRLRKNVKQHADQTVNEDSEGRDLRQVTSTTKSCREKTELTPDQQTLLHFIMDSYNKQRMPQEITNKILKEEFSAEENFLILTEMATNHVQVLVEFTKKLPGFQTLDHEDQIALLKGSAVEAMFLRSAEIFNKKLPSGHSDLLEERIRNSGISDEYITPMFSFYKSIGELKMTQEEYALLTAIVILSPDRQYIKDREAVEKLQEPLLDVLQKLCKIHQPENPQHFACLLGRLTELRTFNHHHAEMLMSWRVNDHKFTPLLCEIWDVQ
Chain of Peroxisome proliferator-activated receptor gamma (Homo sapiens) (P37231 whole entry, looked up): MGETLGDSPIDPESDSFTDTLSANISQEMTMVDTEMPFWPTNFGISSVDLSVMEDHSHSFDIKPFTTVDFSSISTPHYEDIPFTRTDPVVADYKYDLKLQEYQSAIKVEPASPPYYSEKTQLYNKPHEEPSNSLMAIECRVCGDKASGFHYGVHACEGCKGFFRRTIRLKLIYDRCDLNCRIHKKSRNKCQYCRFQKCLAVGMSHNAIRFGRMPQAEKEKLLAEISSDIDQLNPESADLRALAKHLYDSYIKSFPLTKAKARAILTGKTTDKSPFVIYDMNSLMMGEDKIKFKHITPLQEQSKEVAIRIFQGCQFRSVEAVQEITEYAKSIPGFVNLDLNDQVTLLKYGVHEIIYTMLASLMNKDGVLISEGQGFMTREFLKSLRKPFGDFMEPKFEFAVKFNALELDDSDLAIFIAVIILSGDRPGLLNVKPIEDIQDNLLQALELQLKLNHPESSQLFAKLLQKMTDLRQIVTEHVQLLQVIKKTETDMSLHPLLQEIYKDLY
Chain of Peroxisome proliferator-activated receptor delta (Homo sapiens) (Q03181 whole entry, looked up): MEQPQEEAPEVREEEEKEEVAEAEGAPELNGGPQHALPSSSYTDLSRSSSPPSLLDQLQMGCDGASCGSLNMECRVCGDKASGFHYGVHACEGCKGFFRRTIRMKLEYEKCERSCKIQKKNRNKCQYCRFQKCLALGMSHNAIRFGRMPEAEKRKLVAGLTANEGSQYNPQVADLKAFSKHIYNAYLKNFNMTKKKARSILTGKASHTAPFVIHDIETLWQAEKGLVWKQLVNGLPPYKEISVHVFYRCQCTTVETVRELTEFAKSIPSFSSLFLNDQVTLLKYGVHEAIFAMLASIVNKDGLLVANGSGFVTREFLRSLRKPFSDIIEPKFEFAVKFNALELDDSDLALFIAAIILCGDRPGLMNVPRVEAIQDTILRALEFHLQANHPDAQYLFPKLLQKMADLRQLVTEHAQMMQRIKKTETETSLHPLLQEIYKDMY

Clc1cc(Cl)cc(Cl)c1
not listed: [15] | [16] | [17] | [18] | [19] | [20]
inactive: all other assays above

O=C(O)CNC(=O)c1ccc(CO)o1
not listed: [8] | [13] | [14] | [17] | [18] | [19] | [20]
inactive: all other assays above

C1CCC2(CCCCO2)OC1
not listed: [9] | [10] | [14] | [17] | [18] | [19] | [20]
inactive: all other assays above

N[C@@H](CCC(=O)O)C(=O)O
not listed: [5] | [16] | [19] | [20]
inactive: all other assays above

CC(=O)N[C@H]1[C@H]([C@H](O)[C@H](O)CO)OC(C(=O)O)=C[C@@H]1N=C(N)N
not listed: [14] | [15] | [16] | [17] | [19] | [20]
inactive: all other assays above

CCCCCCCCCCCCCCC(=O)O
not listed: [6] | [9] | [13] | [17] | [18] | [19] | [20]
inactive: all other assays above

CC(C)=CCC/C(C)=C/C#N
not listed: [6] | [8] | [9] | [10] | [16] | [17]
inactive: all other assays above

CO[Si](C)(OC)c1ccccc1
not listed: [5] | [10] | [14] | [15] | [16] | [19] | [20]
inactive: all other assays above

CC1OC1C1CCC2(C)OC2C1 (stereo unspecified)
not listed: [5] | [8] | [9] | [10] | [19] | [20]
inactive: all other assays above

O=C(O)CC(C(=O)O)S(=O)(=O)O (stereo unspecified)
inactive: [1] | [2] | [3] | [4] | [5] | [6] | [7] | [9] | [11] | [12] | [13]

CCCOC(=O)CC
not listed: [7] | [9] | [11] | [14] | [16] | [17] | [19] | [20]
inactive: all other assays above

C=C[Si](OC(C)=O)(OC(C)=O)OC(C)=O
not listed: [10] | [13] | [14] | [16] | [17] | [18] | [19] | [20]
inactive: all other assays above

CCC(C)(CCCC(C)C)OC(C)=O (stereo unspecified)
not listed: [16] | [17] | [18]
inactive: all other assays above

CC(C)(C)c1ccc(-c2ccc(C(C)(C)C)cc2)cc1
not listed: [13] | [14] | [16] | [17] | [19]
inactive: all other assays above

CC(=O)Oc1cccc(C)c1
not listed: [5] | [13] | [14] | [16] | [19] | [20]
inactive: all other assays above

CCCCCCCCCCCCCCCCCCO
not listed: [17] | [18] | [19] | [20]
inactive: all other assays above

CO/N=C(\C(=O)N[C@@H]1C(=O)N2C(C(=O)O)=C(CSc3nc(=O)c(O)nn3C)CS[C@H]12)c1csc(N)n1
not listed: [5] | [15] | [16] | [18] | [19] | [20]
inactive: all other assays above

CCOC(=O)CCC(=O)OCC
not listed: [9] | [13] | [16] | [17] | [19] | [20]
inactive: all other assays above

CC(N)C12CC3CC(CC(C3)C1)C2 (stereo unspecified)
not listed: [14] | [17] | [19]
inactive: all other assays above

Reference: PubChem BioAssay (Tox21)
